# Measured values reported in PubChem BioAssay AID743364 (National Center for Advancing Translational Sciences (NCATS), 2014).
# Values without a mark were called inactive. Calls of active or inactive are those of the source. The call rests on the fitted dose curve; in most records, active means well fitted curve in the direction sought with a large enough effect; inactive means no such curve, though single readings can be large or run the other way.
# Assay: qHTS profiling of inhibitors of Plasmodium falciparum (3D7) proliferation (acoustic dispense)
# Conditions: P. falciparum 3D7 in erythrocytes, SYBR Green, 72 h; series mostly up to 49.8 µM
SMILES,outcome,activity change
CCc1nc(N)nc(N)c1-c1ccc(Cl)cc1,inactive,
CC[C@H]1CN2CCc3cc(OC)c(OC)cc3[C@H]2C[C@@H]1C[C@@H]1NCCc2cc(OC)c(OC)cc21,inactive,
CC(C)[C@H](C(=O)Nc1ccc(C(=O)NO)cc1)c1ccccc1,inactive,
CC[C@@]1([C@@H]2O[C@@H]([C@H]3O[C@@](O)(CO)[C@H](C)C[C@H]3C)C[C@H]2C)CC[C@H]([C@]2(C)CC[C@]3(C[C@H](O)[C@@H](C)[C@@H]([C@@H](C)[C@@H](OC)[C@H](C)C(=O)O)O3)O2)O1,inactive,
Cn1cnc(=N)c2[nH]cnc21,inactive,
O=C(Nc1cn[nH]c1-c1nc2ccc(CN3CCOCC3)cc2[nH]1)NC1CC1,inactive,
CO[C@H]1O[C@@H]2O[C@@]3(C)CC[C@@H]4[C@@H](C)CC[C@@H]([C@H]1C)[C@@]24OO3,inactive,
Cc1nc2c(C#N)cccc2n1-c1ccc(C(=O)NC2CC2)s1,inactive,
C=CCn1c(=O)c2cnc(Nc3ccc(N4CCN(C)CC4)cc3)nc2n1-c1cccc(C(C)(C)O)n1,inactive,
COc1ccc2nc3cc(Cl)ccc3c(Nc3cc(CN4CCCC4)c(O)c(CN4CCCC4)c3)c2n1,inactive,
CCN(CC)CCCC(C)Nc1ccnc2cc(Cl)ccc12 (centres undefined),inactive,
CCCC[C@@H]1C[C@@H](C(=O)NC([C@H](C)Cl)[C@H]2O[C@H](S)[C@H](O)[C@@H](O)[C@@H]2O)N(C)C1 (some centres undefined),inactive,
C=CCNc1c(O)cc2c(O)c1C[C@@H](C)C[C@H](OC)[C@@H](O)[C@@H](C)C=C(C)[C@H](OC(N)=O)[C@@H](OC)C=CC=C(C)C(=O)N2,inactive,
COc1cc([C@@H]2c3cc4c(cc3[C@@H](O[C@@H]3O[C@@H]5CO[C@@H](c6cccs6)O[C@@H]5[C@H](O)[C@@H]3O)[C@H]3COC(=O)[C@H]23)OCO4)cc(OC)c1O,inactive,
C1CCC(C(CC2CCCCN2)C2CCCCC2)CC1 (centres undefined),inactive,
Cc1ccc([N+](=O)[O-])cc1S(=O)(=O)N(C)N=Cc1cnc2ccc(Br)cn12,inactive,
CO[C@H]1C=CO[C@@]2(C)Oc3c(C)c(O)c4c(O)c(c(C=NN5CCN(C)CC5)c(O)c4c3C2=O)NC(=O)C(C)=CC=C[C@H](C)[C@H](O)[C@@H](C)[C@@H](O)[C@@H](C)[C@H](OC(C)=O)[C@H]1C,inactive,
CC=C1C2C=C(C)CC1(N)c1ccc(=O)[nH]c1C2 (centres undefined),inactive,
CO[C@H]1C=CC=C(C)C(=O)NC2=CC(=O)C(NCCN(C)C)=C(C[C@@H](C)C[C@H](OC)[C@@H](O)[C@@H](C)C=C(C)[C@@H]1OC(N)=O)C2=O,inactive,
C=CCNC1=C2C[C@@H](C)C[C@H](OC)[C@@H](O)[C@@H](C)C=C(C)[C@H](OC(N)=O)[C@@H](OC)C=CC=C(C)C(=O)NC(=CC1=O)C2=O,inactive,
CCNC(=O)c1noc(-c2cc(C(C)C)c(O)cc2O)c1-c1ccc(CN2CCOCC2)cc1,inactive,
O=C1c2ccccc2-[n+]2ccc3c([nH]c4ccccc43)c21,inactive,
Nc1ccc(-c2ccc3ncc4ccc(=O)n(-c5cccc(C(F)(F)F)c5)c4c3c2)cn1,inactive,
CC(Sc1nc2ccccc2[nH]1)C(=O)NN=Cc1cc(Br)ccc1O (centres undefined),,28.2% [at 4.15 µM]
Cn1cc(CNCC2CCN(c3ncc(C(=O)NO)cn3)CC2)c2ccccc21,inactive,
CN(C)c1ccc(C(=C2C=CC(=[N+](C)C)C=C2)c2ccc(N(C)C)cc2)cc1,inactive,
CO[C@@H]1C(N(C)C(=O)c2ccccc2)C[C@H]2O[C@]1(C)n1c3ccccc3c3c4c(c5c6ccccc6n2c5c31)C(=O)NC4=O (some centres undefined),inactive,
NC(=NCCCCCCN=C(N)N=C(N)Nc1ccc(Cl)cc1)N=C(N)Nc1ccc(Cl)cc1,inactive,
CCN(CC)CCNC(=O)c1c(C)[nH]c(C=C2C(=O)Nc3ccc(F)cc32)c1C,inactive,
